Assay [1] in a line: A CellTox Green Cytotoxicity Assay to monitor cytotoxicity in HepG2 cells - 0 hour (AID 1224882). Note: nearly all actives have a fitted effect of over 35% in size. The method, boiled down: (§1)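 Real-time, homogeneous cytotoxicity readout: dead-cell DNA staining by CellTox Green in HepG2 monolayers, fluorescence measured at timed intervals up to 40 h of continuous compound exposure.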
The nature of assay [2]: A CellTox Green Cytotoxicity Assay to monitor cytotoxicity in HepG2 cells - 32 hour (AID 1224883). Note: nearly all actives have a fitted effect of over 50% in size. Note: potency is the fitted concentration of half-maximal effect. Put shortly: as §1
The nature of assay [3]: A CellTox Green Cytotoxicity Assay to monitor cytotoxicity in HEK293 cells - 8 hour (AID 1224884). Note: nearly all actives have a fitted effect of over 35% in size. Put shortly:
(§2)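 Cytotoxicity was tracked continuously in HEK293 cells by a DNA-binding dye excluded from viable cells. Compounds were transferred in DMSO 5 h after seeding; fluorescence was recorded at intervals up to 40 h.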

Assay [4] is described as follows: qHTS RealTime-Glo MT Cell Viability Assay in HepG2 cells - 16 hour (AID 1224885). Note: nearly all actives have a fitted effect of over 50% in size. Note: potency is the fitted concentration of half-maximal effect. Put shortly: (§3)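 Viability was tracked continuously by NanoLuc luminescence from prosubstrate reduced by living HepG2 cells, at successive time points over 40 h of compound exposure. Cells with reagent were preincubated 5 h at 37 °C before compound addition.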
Assay [5] can be described thus: qHTS RealTime-Glo MT Cell Viability Assay in HEK293 cells - 24 hour (AID 1224886). Note: nearly all actives have a fitted effect of over 50% in size. Note: potency is the fitted concentration of half-maximal effect. The method, boiled down:
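Viability tracked continuously by luminescence as live cells reduce a prosubstrate for NanoLuc; HEK293 cells preincubated 5 h, compound-treated at 37 C, and read at 0, 8, 16, 24, 32 and 40 h.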
(Quantitative high-throughput screening tests each substance at several concentrations.)

Assay [6] can be described thus: qHTS RealTime-Glo MT Cell Viability Assay in HEK293 cells - 8 hour (AID 1224887). Note: nearly all actives have a fitted effect of over 50% in size. Note: potency is the fitted concentration of half-maximal effect. Put shortly: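 Nonlytic bioluminescent viability monitoring. HEK293 at 600 cells/well with reagent; 5 h settle; compound transfer by pintool; plates held at 37 C and read at set time points.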
A short description of assay [7]: qHTS RealTime-Glo MT Cell Viability Assay in HepG2 cells - 0 hour (AID 1224889). Note: nearly all actives have a fitted effect of over 50% in size. Put shortly: as §3
Assay [8] is described as follows: A CellTox Green Cytotoxicity Assay to monitor cytotoxicity in HepG2 cells - 8 hour (AID 1224890). Note: nearly all actives have a fitted effect of over 45% in size. The method, boiled down:
as §1

Assay [9] is described as follows: qHTS assay to identify small molecule antagonists of the estrogen receptor alpha (ER-alpha) signaling pathway using the BG1 cell line in the presence of 0.1 nM 17-beta-estradiol - cell viability counter screen (AID 1259241). Note: nearly all actives have a fitted effect of over 40% in size. The method, boiled down: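 Estradiol-stimulated (0.1 nM) VM7Luc4E2 cells exposed to compounds 22 hr; viability measured by fluorescence of cleaved CellTiter-Fluor substrate after 30 min.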

Assay [10] in a line: A CellTox Green Cytotoxicity Assay to monitor cytotoxicity in HEK293 cells - 16 hour (AID 1224888). Note: nearly all actives have a fitted effect of over 35% in size. The method, boiled down:
as §2

“And” between values parts separate entries of the source, which are not always exact repeats. Equal values may be shown once. Inconclusive results are not listed. A structure can be active in one record and inactive in another. The source made the active and inactive calls. Calls come from the whole dose curve; as a rule, active = well fitted curve in the direction sought with a large enough effect in the repeat runs; inconclusive = weak or mixed curves; inactive = no such curve, though single readings can be large; an effect the other way counts as inactive or inconclusive.

`CCCC(=O)Cl`: the Potency entry in assay [1], in assay [2], in assay [3], in assay [4], in assay [5] and in [6] was “inactive” each time. The Potency entry in assay [7], in assay [8] and in [9] was “inactive” in each case.
As to `O=NN1CCCCCC1`, the Potency entry in [1], in [2], in assay [3], in [4], in assay [5] and in assay [6] was “inactive” in each case. Besides, the Potency entry in [10], in [7] and in assay [9] was “inactive” throughout.
As to `C=COC(C)=O`, the Potency entry in assay [1], in [2], in assay [3], in assay [4], in assay [5] and in assay [6] was “inactive” in each case. Besides, the Potency entry in assay [7], in assay [8] and in assay [9] was “inactive” throughout.
`Cc1ccccc1CCl`: the Potency result in assay [1], in assay [2], in assay [3], in assay [4], in [5] and in assay [6] was “inactive” in each case. The Potency entry in assay [10], in assay [7] and in assay [9] was “inactive” in each case.
Regarding `CN1C(=O)NC(=O)C(C)(C2=CCCCC2)C1=O` (stereo not given), the Potency entry in assay [1], in [2], in [3], in assay [4], in [5] and in assay [6] was “inactive” in each case. Moreover, the Potency entry in assay [10], in assay [7], in assay [8] and in assay [9] was “inactive” throughout.
Take `CCOc1ccc(C(C)(C)COCc2cccc(Oc3ccccc3)c2)cc1`: the Potency result in [1], in [2], in assay [3], in assay [4], in assay [5] and in [6] was “inactive” each time. Further, the Potency result in assay [10], in assay [7], in [8] and in assay [9] was “inactive” in each case.
For the molecule `O=C(CCl)c1ccc(Cl)cc1Cl`, the Potency result in assay [1], in assay [3], in assay [6], in [10], in assay [7] and in assay [8] was “inactive” each time. Further, in assay [9], the Potency result was “inactive”. The Potency in [2] was 23.9 µM (active); in [4], “inactive and 16.9 µM (active)”; in [5], 4.77 µM (active).
Turning to `CCCN(CCC)c1c([N+](=O)[O-])cc(S(C)(=O)=O)cc1[N+](=O)[O-]`, the Potency entry in [1], in assay [2], in assay [3], in assay [4], in assay [10] and in assay [7] was “inactive” throughout. In assay [9], the Potency entry was “inactive”. The Potency in [5] and in [6] was 13.8 µM (active) each time.
For `CCOP(=O)(OCC)SCCSCC`, the Potency entry in assay [1], in assay [2], in assay [3], in [4], in assay [5] and in [6] was “inactive” throughout. Besides, the Potency result in assay [10], in assay [7], in assay [8] and in assay [9] was “inactive” throughout.
As to `CCOP(=S)(OCC)SCSCC`, the Potency entry in assay [1], in [2], in [3], in [4], in [5] and in assay [6] was “inactive” throughout. The Potency result in assay [10], in assay [8] and in assay [9] was “inactive” each time.
Consider `CC(C)(OO)c1ccccc1`, for which the Potency entry in [1], in [2], in [3], in assay [4], in assay [5] and in [6] was “inactive” each time. In addition, the Potency result in [10], in [8] and in [9] was “inactive” each time.
With `Cc1ccc(-c2c(Cl)nc(C#N)n2S(=O)(=O)N(C)C)cc1`, the Potency result in [1], in assay [2], in [3], in [4], in assay [5] and in [6] was “inactive” throughout. In addition, the Potency entry in assay [10], in assay [8] and in assay [9] was “inactive” each time.
Turning to `ClCc1cccc(Cl)c1`, the Potency entry in [1], in assay [2], in assay [3], in [4], in [5] and in assay [6] was “inactive” in each case. Moreover, the Potency entry in assay [7], in [8] and in [9] was “inactive” each time.
In the case of `CCO[C@H]1O[C@@H]2OC3(C)CC[C@H]4[C@H](C)CC[C@@H]([C@H]1C)[C@@]24OO3`, the Potency result in [1], in assay [2], in assay [3], in assay [4], in [5] and in assay [6] was “inactive” throughout. For the same molecule, the Potency entry in assay [10], in assay [7], in assay [8] and in assay [9] was “inactive” in each case.
Take `ClCCCCBr`: the Potency entry in assay [1], in [2], in assay [3], in [4], in assay [5] and in assay [6] was “inactive” each time. Besides, the Potency result in [10], in [7] and in assay [9] was “inactive” throughout.
In the case of `CC1C(=O)C[C@]2(C(C)C)C[C@H]12` (stereo not given in full), the Potency entry in [1], in assay [2], in assay [3], in assay [4], in [5] and in [6] was “inactive” in each case. Further, the Potency entry in assay [10], in assay [7], in assay [8] and in assay [9] was “inactive” throughout.
Take `O=C(OC1CCCCC1)c1ccccc1C(=O)OC1CCCCC1`: the Potency result in assay [1], in assay [2], in [3], in assay [4], in assay [5] and in assay [6] was “inactive” in each case. The Potency entry in [10], in assay [7] and in assay [9] was “inactive” each time.
On to `N#Cc1ccc(Cl)cc1`, for which the Potency result in [1], in [2], in [3], in assay [4], in assay [5] and in assay [6] was “inactive” each time. For the same molecule, the Potency result in [10], in assay [7], in assay [8] and in [9] was “inactive” throughout.
For `CCOc1nc(F)cc2nc(S(=O)(=O)Nc3c(Cl)cccc3Cl)nn12`, the Potency result in assay [1], in [2], in assay [3], in assay [4], in [5] and in assay [6] was “inactive” throughout. In addition, the Potency result in assay [10], in [8] and in assay [9] was “inactive” in each case.
Regarding `CCCCc1c(C)nc(NCC)nc1OS(=O)(=O)N(C)C`, the Potency entry in assay [1], in assay [2], in assay [3], in [4], in assay [10] and in [7] was “inactive” in each case. Further, the Potency result in assay [8] and in [9] was “inactive” each time. For the same molecule, the Potency in assay [5] was 12.3 µM (active); in [6], 9.77 µM (active).
As for `C[C@]12CC[C@H]3[C@@H](CCC4=CC(=O)CC[C@@H]43)[C@@H]1CC[C@@H]2OC(=O)CCC1CCCCC1`, the Potency entry in assay [1], in assay [2], in assay [3], in assay [4], in [5] and in assay [6] was “inactive” in each case. For the same molecule, the Potency result in [10], in assay [7] and in assay [9] was “inactive” throughout.
On to `O=[Se]=O`, for which the Potency result in [1], in assay [3], in assay [4], in [6], in assay [10] and in assay [7] was “inactive” in each case. Further, the Potency entry in [8] and in [9] was “inactive” in each case. In addition, the values for the Potency in assay [2] and in assay [5] were 24.4 µM (active) and 17.3 µM (active), respectively.
`Cn1cc[n+](C)c1` (tested in a mixture with another compound): the Potency entry in assay [1], in assay [2], in assay [3], in assay [4], in assay [5] and in assay [6] was “inactive” throughout. The Potency entry in assay [7] and in assay [9] was “inactive” throughout.
On to `CCOP(=O)(OCC)O/C(=C/Cl)c1ccc(Cl)cc1Cl`, for which the Potency entry in assay [1], in assay [2], in assay [3], in assay [4], in [10] and in assay [7] was “inactive” in each case. Besides, the Potency result in [8] and in assay [9] was “inactive” each time. The Potency in assay [5] was 24.5 µM (active).
As for `Nc1nc(N)nc(N)n1`, the Potency entry in assay [1], in [2], in assay [3], in assay [4], in assay [5] and in assay [6] was “inactive” in each case. Moreover, the Potency entry in [7] and in assay [9] was “inactive” in each case.
On to `O=C1c2ccccc2C(=O)C1C(=O)C(c1ccccc1)c1ccccc1`, for which the Potency result in assay [1], in assay [2], in assay [3], in [4], in assay [5] and in assay [6] was “inactive” throughout. Also, the Potency entry in [8] and in [9] was “inactive” each time.

For the origin of these results see PubChem BioAssay (Tox21).
